Drawing on PubChem BioAssay, this text covers remaining activity for 40 compounds.

SMILES strings stand for the structures. A number with no mark means an inactive call. No rule for the calls is given here.

For orientation: remaining activity means the signal under treatment as a percentage of the control signal.

In the test the test system is Aerobactin synthetase IucA (Klebsiella pneumoniae, hypervirulent). The experiment in a line: IucA enzyme inhibition, biochemical, LOPAC library, absorbance readout (AID 1346212).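 Also: 100% = no compound wells and 0% = no enzyme wells.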 As to conditions: IucA enzyme assay, absorbance (OD) readout; hits give low values;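 tested at 8 µM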.
For `N=C1Sc2ccccc2C2=NCCCN12`, the remaining activity was 118%. Regarding `CC(C)(C)NCC(O)COc1nsnc1N1CCOCC1` (stereo not given), the remaining activity is 109%. Next, `C=C1C(=O)O[C@@H]2[C@H]3O[C@]3(C)CC/C=C(\C)CC[C@@H]12`: 119%; `CN1CC(O)C(O)C(O)C1CO` (stereo not given): 105%. Consider `COc1cc2c(cc1O)CC[C@@H]1[C@@H]2CC[C@]2(C)[C@@H](O)CC[C@@H]12`, for which the remaining activity was 116%.

Consider `CC(=O)/C(C)=N/O`, for which the remaining activity is 106%. Turning to `C[C@]12C=CC(=O)C=C1CC[C@@H]1C2=CC[C@]2(C)[C@@H](C(=O)CN3CCN(c4cc(N5CCCC5)nc(N5CCCC5)n4)CC3)CC[C@@H]12`, the remaining activity was 102%. Regarding `c1ccc(C2CN3CCSC3=N2)cc1` (stereo not given), the remaining activity is 92.5%. As to `CCCc1c(OCCCOc2ccc(OCC(=O)O)cc2)ccc(C(C)=O)c1O`, the remaining activity was 101%. With `CC(C)Cn1cnc2c(N)nc3ccccc3c21`, the remaining activity was 102%. `CCCCNc1c(C(=O)OCC)c(C)nc2c1cnn2CC`: the remaining activity is 121%. Next, `NCCNC(=O)c1ccc(Cl)cc1`: 88.1%.

Turning to `Cc1ccc([N+](=O)[O-])cc1S(=O)(=O)N(C)C`, the remaining activity is 108%. On to `CC(CCc1ccc(O)cc1)NCCc1ccc(O)c(O)c1` (stereo not given), for which the remaining activity was 98.4%. In the case of `NC(=O)OCC(COC(N)=O)c1ccccc1`, the remaining activity was 100%. Under `CCC(=O)c1ccc2c(c1)N(CCCN(C)C)c1ccccc1S2` stands 88.8%; under `COC(=O)c1c(-c2cc(OC)c(OC)c(OC)c2)c2ccc(OCc3ccccn3)cc2c(=O)n1-c1ccc(N)cc1`, 86.8%. `O=C(O)[C@@H]1C[C@H](C(=O)O)N1`: the remaining activity is 109%. Regarding `C[N+]1(C)[C@@H]2CC(OC(=O)[C@H](CO)c3ccccc3)C[C@H]1[C@@H]1O[C@@H]12` (stereo not given in full), the remaining activity was 112%. Under `CC[C@H](CO)Nc1nc(NCc2ccccc2)c2ncn(C(C)C)c2n1` stands 123%. Next, `Fc1ccc(C(OCCCc2cnc[nH]2)c2ccc(F)cc2)cc1`: 111%. Next, `CCCC(=O)NCCc1c2n(c3ccc(OC)cc13)CCCc1ccccc1-2`: 116%; `CN1CCc2cc(O)c(O)cc2C(c2ccccc2)C1` (stereo not given): 105%; `Cc1nc(N=Nc2cc(S(=O)(=O)O)c3cc([N+](=O)[O-])cc(S(=O)(=O)O)c3c2)c(COP(=O)(O)O)c(C=O)c1O`: 118%.

For the compound `CNCC[C@H](Oc1ccc(C(F)(F)F)cc1)c1ccccc1`, the remaining activity was 93.6%. `Cc1cn([C@H]2C=C[C@@H](CO)O2)c(=O)[nH]c1=O`: the remaining activity is 106%. Turning to `O=c1[nH]c2ccccc2n1CCCN1CCN(C(c2ccccc2)c2ccccc2)CC1`, the remaining activity was 116%. With `NC(=O)c1cn(Cc2c(F)cccc2F)nn1`, the remaining activity was 117%. Take `CCCc1c(-c2ccc(O)cc2)nn(-c2ccc(O)cc2)c1-c1ccc(O)cc1`: the remaining activity is 102%. Next, `CCCCCCCC/C=C\CCCCCCCC(=O)O`: 119%. Next, `NC(=O)c1ccc2[nH]ccc2c1`: 89.8%; `COc1cc2c(cc1OC)[C@@H](c1ccccc1)CN(C)CC2`: 102%.

Take `NC(N)=N/N=C/c1c(Cl)cccc1Cl`: the remaining activity was 87.5%.

With `O=c1c2ccccc2nc2n1CCc1c-2[nH]c2ccccc12`, the remaining activity was 82.9%. Under `CCOC(=O)c1ncn2c1CN(C)C(=O)c1cc(F)ccc1-2` stands 100%; under `COc1cc2c(CCNC(C)=O)c[nH]c2cc1O`, 92.2%. Next, `Nc1ncnc2c1ncn2C1CCCC1`: 120%; `CC[N+](CC)(CC)CCOc1ccc(/C=C/c2ccccc2)cc1`: 118%; `CC[C@H]1CN2CCc3cc(OC)c(OC)cc3[C@@H]2C[C@@H]1C[C@H]1NCCc2cc(OC)c(OC)cc21`: 123%. As for `Fc1ccc(CN(C2=NCCN2)c2c(Cl)cccc2Cl)cc1`, the remaining activity is 113%.
